Our source for the outcome values is PubChem BioAssay AID488933 (Broad Institute, 2010).

Entries with a potency or affinity are not part of this list. Active and inactive are the calls of the source.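 The calls were made as follows: active = compounds lowering the cell viability signal, with fitted half-maximal dose at most ten times the top valid dose; inconclusive = flat partial drop of 30 to 70 percent, or poor fit; inactive = flat near zero, weak potency, or rising signal.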

The nature of this assay: NIH-3T3 viability loss with fluconazole – cell-based, Alamar Blue, dry powder, set 3, cytotoxicity control for reversing antifungal drug resistance, dose response (AID 488933). The settings on record: NIH-3T3 viability with fluconazole, 48 h; series mostly up to 26 µM. (In general: The colour change of resazurin is a common sign of viable cells or microbes.)
As for `O=C(c1ccc(F)cc1)N1CCN(c2ccccn2)CC1`, the result was inactive.

For `O=C(c1ccc(Cl)cc1)N1CCN(c2cccc(C(F)(F)F)n2)CC1`, the result was inactive.

For the molecule `O=C(c1ccc(Cl)cc1)N1CCN(c2ncccn2)CC1`, the outcome was inactive.

For the molecule `N#Cc1cccnc1N1CCN(C(=O)c2ccc(Cl)cc2)CC1`, the result was inactive.

In the case of `COc1ccc(C(=O)N2CCN(c3ccccn3)CC2)cc1`, the outcome was inactive.

As for `O=C(c1ccccc1Cl)N1CCN(c2ccccn2)CC1`, the outcome was inactive.

As to `CC(C)C(=O)N1CCN(c2ccnc3cc(Cl)ccc23)CC1`, the result was inactive.

Turning to `O=C(c1cccc(Cl)c1)N1CCN(c2ccccn2)CC1`, the outcome was inactive.

As to `Cn1ccnc1N1CCN(C(=O)c2ccc(Cl)cc2)CC1`, the result was inactive.

As to `O=C(c1ccc(Cl)cc1)N1CCN(c2ccc(C(F)(F)F)cn2)CC1`, the outcome was inactive.

Regarding `Cc1ccc(C(=O)N2CCN(c3ccccn3)CC2)cc1`, the outcome was inactive.

On to `COc1cccnc1N1CCN(C(=O)c2ccc(Cl)cc2)CC1`, for which the outcome was inactive.

Consider `COCCC(=O)N1CCN(c2ccccn2)CC1`, for which the result was inactive.

Consider `c1ccc(N2CCNCC2)nc1`, for which the result was inactive.

Take `O=C(c1ccc(Cl)cc1)N1CCN(c2ncccc2C(F)(F)F)CC1`: the result was inactive.

Consider `Cc1ccc(N2CCN(C(=O)c3ccc(Cl)cc3)CC2)nc1`, for which the result was inactive.

Take `O=C(c1ccc(Cl)cc1)N1CCN(c2cnccn2)CC1`: the result was inactive.

With `Cc1ccnc(N2CCN(C(=O)c3ccc(Cl)cc3)CC2)c1`, the result was inactive.

With `N#Cc1ccc(C(=O)N2CCN(c3ccccn3)CC2)cc1`, the outcome was inactive.

`Cc1ccc(N2CCN(C(=O)c3ccc(Cl)cc3)CC2)nn1`: the outcome was inactive.

Turning to `O=C(C1CCCCC1)N1CCN(c2ccccn2)CC1`, the result was inactive.
